The campaign covered roughly 310,000 compounds. About 2,200 (0.71%) showed an effect of 50% or more. The effect is printed as a negative number. This excerpt belongs to a sample that is enriched for strong results.
molecular target: human ether-à-go-go-related gene (hERG) potassium channel (human, UniProt Q12809); experiment: primary screen, population patch clamp on CHO cells stably expressing hERG; higher = less effect of the substance
Sequence (Q12809 whole entry, looked up): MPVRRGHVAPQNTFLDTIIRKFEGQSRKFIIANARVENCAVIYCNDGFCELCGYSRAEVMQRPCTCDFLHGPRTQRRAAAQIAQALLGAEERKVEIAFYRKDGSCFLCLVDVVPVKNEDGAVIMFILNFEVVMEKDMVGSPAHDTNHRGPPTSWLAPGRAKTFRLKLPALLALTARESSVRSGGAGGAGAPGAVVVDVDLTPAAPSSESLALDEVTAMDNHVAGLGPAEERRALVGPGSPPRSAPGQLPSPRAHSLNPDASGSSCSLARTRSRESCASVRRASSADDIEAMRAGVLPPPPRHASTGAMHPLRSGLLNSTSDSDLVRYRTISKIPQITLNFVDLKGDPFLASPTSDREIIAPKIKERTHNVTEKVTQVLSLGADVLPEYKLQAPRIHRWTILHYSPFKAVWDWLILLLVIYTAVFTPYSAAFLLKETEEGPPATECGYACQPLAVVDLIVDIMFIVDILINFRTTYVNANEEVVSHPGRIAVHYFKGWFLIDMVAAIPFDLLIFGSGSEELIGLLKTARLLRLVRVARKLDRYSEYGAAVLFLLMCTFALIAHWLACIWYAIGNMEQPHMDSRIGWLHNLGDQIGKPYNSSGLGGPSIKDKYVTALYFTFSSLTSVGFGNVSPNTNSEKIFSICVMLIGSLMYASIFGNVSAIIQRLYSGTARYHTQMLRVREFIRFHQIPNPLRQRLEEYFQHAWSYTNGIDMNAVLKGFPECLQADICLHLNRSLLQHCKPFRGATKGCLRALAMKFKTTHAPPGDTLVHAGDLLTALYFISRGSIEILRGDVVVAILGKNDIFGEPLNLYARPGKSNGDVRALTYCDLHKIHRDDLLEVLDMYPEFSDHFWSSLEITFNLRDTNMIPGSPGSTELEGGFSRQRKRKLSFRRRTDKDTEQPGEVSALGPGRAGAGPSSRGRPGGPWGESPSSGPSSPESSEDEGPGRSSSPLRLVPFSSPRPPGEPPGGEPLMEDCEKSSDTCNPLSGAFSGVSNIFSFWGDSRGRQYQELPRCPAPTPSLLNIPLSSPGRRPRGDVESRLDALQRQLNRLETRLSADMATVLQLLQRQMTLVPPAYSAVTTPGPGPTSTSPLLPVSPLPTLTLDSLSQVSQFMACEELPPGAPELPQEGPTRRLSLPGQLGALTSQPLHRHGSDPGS

Structure (SMILES)	hERG current change (%, negative = inhibition) at 1uM [%]
CCC(=O)OCC(=O)Nc1ccc([N+](=O)[O-])cc1OC	9.97
COc1ccc(OCCN2CCN(C(=O)c3ccc(OC)c(OC)c3)CC2)cc1	-35.6
COc1ccc(-c2cc3ccccc3n2CC(O)CN2CCC(C)CC2)cc1.O=C(O)C(=O)O (stereo not drawn)	-49.8
Cc1ccnc(SCc2cc(=O)c(OC(=O)c3ccccc3)co2)n1	15
O=C(c1cc2cc([N+](=O)[O-])ccc2oc1=O)N1CCN(C2CCCCC2)CC1	-60.8
CCOC(=O)C1CCCN(C(=O)c2cc(-c3ccccc3)on2)C1 (stereo not drawn)	3.94
O=C(c1ccc2c(c1)OCCO2)C1CCN(C(=O)c2ccc(F)cc2)CC1	4.28
CCCCN(Cc1ccccc1)C1CCN(CCc2ccccc2)CC1	-13.4
Cc1ccc(Cn2c(=N)c(S(=O)(=O)c3ccc(C)cc3)cc3c(=O)n4ccccc4nc32)cc1	6.66
Br.CCOC(=O)c1c(CSC(=N)N)n(-c2ccc(C)cc2)c2cc(Br)c(OC(C)=O)cc12	-36.7
O=C(Nc1ccc(F)cc1)C1CC2CCC1C2 (stereo not drawn)	12.7
CCn1cc(CN2CCC(C(=O)Nc3cccc(-c4cccc(F)c4)c3)CC2)cn1	-29.2
Cc1ccc(C2(C)NC(=O)N(CC(=O)Nc3cc(S(=O)(=O)N4CCOCC4)ccc3C)C2=O)cc1 (stereo not drawn)	-9.42
CCOc1ccc(OCC(=O)OCC(=O)N(CC(C)C)c2c(N)n(Cc3ccccc3)c(=O)[nH]c2=O)cc1	5.08
CCOC(=O)C1CCCN(CCCc2ccccc2)C1 (stereo not drawn)	-2.62
Cc1ccc(-n2c(=O)cc(N3CC(C)OC(C)C3)[nH]c2=O)cc1 (stereo not drawn)	10.6
CSc1ccc(/C=c2\s/c(=C\C(=O)C(C)(C)C)n(CC(=O)NCCC3=CCCCC3)c2=O)cc1	-3.41
O=C(Nc1ccccc1N1CCN(C(=O)c2ccc(Cl)cc2)CC1)c1ccc(Br)cc1	-4.26
c1ccc(Cc2noc(CN3CCCN(C4Cc5ccccc5C4)CC3)n2)cc1	-66
Cc1cc(-n2cccn2)ccc1CN1CCN(CC(C)C)C(CCO)C1 (stereo not drawn)	0.354
OCCC1CN(CCCc2ccccc2)CCN1CCc1ccccc1 (stereo not drawn)	-32.3
Cc1cccc(NC(=O)c2cc([N+](=O)[O-])ccc2N2CCN(C)CC2)c1	-41.2
Cn1c(C(=O)N2CCN(c3ccc(Cl)cc3)CC2)cc2c(=O)[nH]c3ccccc3c21	-56
CN(C)CCNC(=O)/C(=C/c1ccc(-c2ccc(Cl)cc2)o1)NC(=O)c1ccccc1	-82

Structure (SMILES)	hERG current change (%, negative = inhibition) at 1uM [%]
O=C(CN(C(=O)c1csnn1)c1ccc(F)cc1)NCc1ccc(F)cc1	3.44
Cc1ccc(-c2ccc(C(=O)NCCCNC(=O)c3cnccn3)o2)cc1Cl	18.8
CCOC(=O)c1ccc(NC(=S)N(CCCN(CC)CC)Cc2ccco2)cc1	-57.9
NS(=O)(=O)c1ccc(CCNC(=O)Cc2ccc(S(=O)(=O)N3CCCC3)s2)cc1	14.9
Cc1cc(N2CCN(c3ccccn3)CC2)n2cc(-c3ccccc3)nc2n1	-65.4
CC1CCN(C(=O)COC(=O)C23CC4CC(CC(O)(C4)C2)C3)CC1	18.8
COC(=O)c1ccc(Cn2nc(C)c([N+](=O)[O-])c2C)o1	2.01
CCC(C)(C)n1nnnc1C(c1cc2ccc(OC)cc2[nH]c1=O)N1CCc2ccccc21 (stereo not drawn)	6.76
O=c1c2c(-c3cccs3)csc2ncn1-c1ccc(Br)cc1	-2.84
O=C(c1ccco1)N1CCN(Cc2nnc(-c3cccc(Cl)c3)o2)CC1	-13.8
Nc1nc(N2CCCCC2)nc(N(c2ccccc2)c2ccccc2)n1	15.2
C#CCn1c(=NC(=O)c2ccccc2[N+](=O)[O-])sc2cc(S(C)(=O)=O)ccc21	13.3
Cl.N=c1n(CCN2CCCC2)c2ccccc2n1CC(O)c1ccc(Cl)c(Cl)c1 (stereo not drawn)	-33.2
COc1cc(OC)cc(C(=O)N[C@H](C(=O)OCC(=O)NC(=O)c2cccn2C)C(C)C)c1	6.95
CCOc1ccc(N(CC(=O)NC2CCCCC2)C(=O)CNC(=O)c2ccco2)cc1	-5.99
CCOc1ccc(CN2CCN(Cc3cc4ccccc4o3)CC2CCO)cc1 (stereo not drawn)	-82
O=C(N/N=C/c1cc(Br)c(O)c(Br)c1)c1cccnc1	18.5
Fc1ccc2[nH]c3c(NCc4ccccc4)ncnc3c2c1	15.4
COc1cc2cc(CN(CCN3CCCC3)C(=O)Nc3ccc(F)cc3)c(=O)[nH]c2cc1OC	3.06
CCCCn1c(NC(=O)c2ccco2)c(C(=O)OCC)c2nc3ccccc3nc21	-22
Cc1nc(-c2ccc([N+](=O)[O-])cc2)nc2[nH]ccc(=O)c12	14.5
O=C1N(Cc2cccnc2)C[C@@H]2C[C@@H](c3cccc(Oc4ccccc4)c3)N3CCC[C@@]123	-4.79
O=C(/C=C/c1c(Cl)cccc1Cl)N1CCN(c2ncccn2)CC1	-53
CN1CCC(=O)N([C@H](COc2ccccc2)Cc2ccccc2)CC1	-8.2

Source: publication PMC4336329 (PLoS ONE, 2015)
